# Results taken from PMC5700166.
# Target: T1, GST-Nv-NF-kB (Ser allele) (Nematostella vectensis, UniProt A7UNT2 2-411)
# T1 sequence: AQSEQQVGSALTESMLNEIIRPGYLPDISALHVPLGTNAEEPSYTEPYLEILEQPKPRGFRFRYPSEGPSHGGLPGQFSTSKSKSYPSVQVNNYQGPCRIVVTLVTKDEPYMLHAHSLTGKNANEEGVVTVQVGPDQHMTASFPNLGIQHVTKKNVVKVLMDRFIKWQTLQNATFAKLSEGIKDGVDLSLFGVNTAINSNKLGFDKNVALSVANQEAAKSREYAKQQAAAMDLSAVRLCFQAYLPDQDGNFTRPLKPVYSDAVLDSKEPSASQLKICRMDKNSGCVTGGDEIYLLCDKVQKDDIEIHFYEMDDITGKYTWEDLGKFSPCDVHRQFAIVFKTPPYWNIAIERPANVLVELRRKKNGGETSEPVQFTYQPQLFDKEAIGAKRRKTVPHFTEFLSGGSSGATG
# Assay: protein-binding microarray (PBM); PBM: ~300 nM protein, 6 mM HEPES pH 7.8, 80 mM KCl, 0.5 mM EDTA, 0.5 mM EGTA, 6% glycerol, 35 ng/ul poly-dIdC, 1% milk, 1 h, room temperature; Ap Aiptasia and Nv Nematostella (sea anemones) / Co Capsaspora / Aq Amphimedon (sponge) / Dm Drosophila / Hu human; RHD is the Rel homology domain; high values mean tight binding
# Details: dsDNA, one strand shown
row,Sequence,binding signal
1,CCGATTAACATCAGGATGTCCCCTGATGTTAATCGGGTCTTGATTCGCTTGACGCTGCTG,4.5 z-score
2,CCGATTAACATCAGGGGGAGTCATGATGTTAATCGGGTCTTGATTCGCTTGACGCTGCTG,5.02 z-score
3,CCGATTAACATCAGGGGGAACAATGATGTTAATCGGGTCTTGATTCGCTTGACGCTGCTG,6.27 z-score
4,CCGATTAACATCAGGCGTTCCCCTGATGTTAATCGGGTCTTGATTCGCTTGACGCTGCTG,5.77 z-score
5,CCGATTAACATCAGATAAACCCCTGATGTTAATCGGGTCTTGATTCGCTTGACGCTGCTG,3.09 z-score
6,CCGATTAACATCATACTTCCCCATGATGTTAATCGGGTCTTGATTCGCTTGACGCTGCTG,6.52 z-score
7,CCGATTAACATCATCCCCCCCCATGATGTTAATCGGGTCTTGATTCGCTTGACGCTGCTG,4 z-score
8,CCGATTAACATCAAACAGTCCCCTGATGTTAATCGGGTCTTGATTCGCTTGACGCTGCTG,4.53 z-score
9,CCGATTAACATCACCGAACCCCCTGATGTTAATCGGGTCTTGATTCGCTTGACGCTGCTG,5.24 z-score
10,CCGATTAACATCAGACAACCCCCTGATGTTAATCGGGTCTTGATTCGCTTGACGCTGCTG,4.56 z-score
11,CCGATTAACATCAGGGGGTTCACTGATGTTAATCGGGTCTTGATTCGCTTGACGCTGCTG,4.69 z-score
12,CCGATTAACATCAAAATTCCCTGTGATGTTAATCGGGTCTTGATTCGCTTGACGCTGCTG,6.24 z-score
13,CCGATTAACATCAAAACACCCCCTGATGTTAATCGGGTCTTGATTCGCTTGACGCTGCTG,5.6 z-score
14,CCGATTAACATCAGGCATCCCCCTGATGTTAATCGGGTCTTGATTCGCTTGACGCTGCTG,4.92 z-score
15,CCGATTAACATCAAATACCCCCCTGATGTTAATCGGGTCTTGATTCGCTTGACGCTGCTG,6.55 z-score
16,CCGATTAACATCAAATAAGCCCCTGATGTTAATCGGGTCTTGATTCGCTTGACGCTGCTG,4 z-score
17,CCGATTAACATCAGGAACTCCCCTGATGTTAATCGGGTCTTGATTCGCTTGACGCTGCTG,5.51 z-score
18,CCGATTAACATCAGCCCCCCCCATGATGTTAATCGGGTCTTGATTCGCTTGACGCTGCTG,2.7 z-score
19,CCGATTAACATCAAAATTCCCGATGATGTTAATCGGGTCTTGATTCGCTTGACGCTGCTG,4.77 z-score
20,CCGATTAACATCAGGGCATGCCCTGATGTTAATCGGGTCTTGATTCGCTTGACGCTGCTG,1.33 z-score

row,Sequence,binding signal
1,CCGATTAACATCACTAAACCCCCTGATGTTAATCGGGTCTTGATTCGCTTGACGCTGCTG,6.49 z-score
2,CCGATTAACATCACTAATCCCCCTGATGTTAATCGGGTCTTGATTCGCTTGACGCTGCTG,6.57 z-score
3,CCGATTAACATCAGGGCTCCCCCTGATGTTAATCGGGTCTTGATTCGCTTGACGCTGCTG,5.09 z-score
4,CCGATTAACATCAAGGGGGGAGATGATGTTAATCGGGTCTTGATTCGCTTGACGCTGCTG,4.86 z-score
5,CCGATTAACATCAGGCATTCCCATGATGTTAATCGGGTCTTGATTCGCTTGACGCTGCTG,1.11 z-score
6,CCGATTAACATCAGAAAGTTCCCTGATGTTAATCGGGTCTTGATTCGCTTGACGCTGCTG,3.65 z-score
7,CCGATTAACATCACGGAAAAACCTGATGTTAATCGGGTCTTGATTCGCTTGACGCTGCTG,1.31 z-score
8,CCGATTAACATCAAAATAGCCCCTGATGTTAATCGGGTCTTGATTCGCTTGACGCTGCTG,5.05 z-score
9,CCGATTAACATCAGGGAAAGGGATGATGTTAATCGGGTCTTGATTCGCTTGACGCTGCTG,3.11 z-score
10,CCGATTAACATCAACTCCCCCCATGATGTTAATCGGGTCTTGATTCGCTTGACGCTGCTG,4.05 z-score
11,CCGATTAACATCAGGGGGAGCACTGATGTTAATCGGGTCTTGATTCGCTTGACGCTGCTG,4.71 z-score
12,CCGATTAACATCACCCCCCCCCCTGATGTTAATCGGGTCTTGATTCGCTTGACGCTGCTG,5.24 z-score
13,CCGATTAACATCAATACCCCCCCTGATGTTAATCGGGTCTTGATTCGCTTGACGCTGCTG,4.49 z-score
14,CCGATTAACATCAAAAAATCTCCTGATGTTAATCGGGTCTTGATTCGCTTGACGCTGCTG,1.5 z-score
15,CCGATTAACATCATGGTACTTGTTGATGTTAATCGGGTCTTGATTCGCTTGACGCTGCTG,1.85 z-score
16,CCGATTAACATCAAAGAGCCCCCTGATGTTAATCGGGTCTTGATTCGCTTGACGCTGCTG,3.77 z-score
17,CCGATTAACATCAGGAGATCCCCTGATGTTAATCGGGTCTTGATTCGCTTGACGCTGCTG,6.55 z-score
18,CCGATTAACATCACAGAAACCCCTGATGTTAATCGGGTCTTGATTCGCTTGACGCTGCTG,4.97 z-score
19,CCGATTAACATCAACTCCCCCCCTGATGTTAATCGGGTCTTGATTCGCTTGACGCTGCTG,4.48 z-score
